This note sets out measurements from ChEMBL document CHEMBL5606460, “ASAP - DENV-2 NS2B-NS3 protease fluorescence single point” (2024).

This assay deals with Genome polyprotein (dengue virus type 2) (UniProt P29990).
Setting [1] is: Thailand/16681/1984, Concentration 25.0 uM, Number of replicates 1.0.

Out of some 2,000 compounds screened, about 110 (5.5%) showed an effect of 50% or more. The sample as a whole holds a higher share of strong results than the screen did.

For the compound `CNC(=O)c1cc(Cl)ccc1NS(=O)(=O)c1ccc(OC)cc1`, the inhibition (Thailand/16681/1984, Concentration 49.5 uM, Number of replicates 2.0, Standard deviation 1.598704816821166 %) was -9.51%. Take `O=C(O)c1cc(Cl)ccc1NS(=O)(=O)c1ccc(Oc2ccccc2Cl)cc1`: the inhibition by setting is: (Thailand/16681/1984, Concentration 49.5 uM, Number of replicates 2.0, Standard deviation 0.09788858447746204 %) 95.7%; (Thailand/16681/1984, Concentration 99.01 uM, Number of replicates 2.0, Standard deviation 0.14802782416517393 %) 94.6%; (Thailand/16681/1984, Concentration 198.0 uM, Number of replicates 2.0, Standard deviation 0.06255266668592849 %) 91.9%. Turning to `Cc1cc(CO)c2cccc(Cc3ccccc3C(=O)N[C@@H](CCCN)C(=O)O)c2n1`, the inhibition was -9.67% (Thailand/16681/1984, Concentration 49.95 uM, Number of replicates 2.0, Standard deviation 1.450239339781055 %) and 0.782% (Thailand/16681/1984, Concentration 99.9 uM, Number of replicates 2.0, Standard deviation 1.946109361538337 %). On to `CCOC(=O)c1cc(CNCc2nnc3ccccn23)[nH]n1`, for which the inhibition is, setting by setting: (Thailand/16681/1984, Concentration 49.5 uM, Number of replicates 2.0, Standard deviation 0.017813955579008514 %) 6.64%; (Thailand/16681/1984, Concentration 99.01 uM, Number of replicates 2.0, Standard deviation 0.5926797733534107 %) 7.63%; (Thailand/16681/1984, Concentration 198.0 uM, Number of replicates 2.0, Standard deviation 1.0587355780894199 %) 6.43%.

For `Cc1cc(CO)c2cccc(CC(=O)N[C@H](Cc3c[nH]cn3)C(=O)O)c2n1`, the inhibition (Thailand/16681/1984, Concentration 49.95 uM, Number of replicates 2.0, Standard deviation 0.5871204354474296 %) turned out to be 9.25% and the inhibition (Thailand/16681/1984, Concentration 99.9 uM, Number of replicates 2.0, Standard deviation 0.6044303147182479 %) was determined as 24.8%. Consider `O=Cc1ccc(N2CCC(C(=O)N3CCN(Cc4ccc(Cl)nc4)CC3)CC2)cc1`, for which the inhibition under setting [1] is 10.1%. On to `C[C@H](NC(=O)C1CCN(c2ccc(C=O)cc2)CC1)c1cccc(C(F)(F)F)c1`, for which the inhibition under setting [1] came out at 11%.

As to `O=Cc1ccc(N2CCC(C(=O)N[C@H]3C[C@@H]3c3ccc(F)c(F)c3)CC2)cc1`, the inhibition under setting [1] worked out at 12.2%. As to `O=Cc1ccc(N2CCC(C(=O)NCc3ccccc3OC(F)(F)F)CC2)cc1`, the inhibition under setting [1] is 12.7%. With `O=Cc1ccc(N2CCC(C(=O)Nc3ccc(Oc4ccc(Cl)cc4)cc3)CC2)cc1`, the inhibition under setting [1] turned out to be 3.01%. As to `O=C(c1cc2ccccc2[nH]1)N1CCC[C@H](c2c[nH]c3ncccc23)C1`, the inhibition is, setting by setting: (Thailand/16681/1984, Concentration 49.5 uM, Number of replicates 2.0, Standard deviation 0.6846779142829902 %) 3.74%; (Thailand/16681/1984, Concentration 99.01 uM, Number of replicates 2.0, Standard deviation 0.6286192340156203 %) 6.35%; (Thailand/16681/1984, Concentration 198.0 uM, Number of replicates 2.0, Standard deviation 0.39513209958624096 %) 4.86%.

As to `O=Cc1ccc(N2CCC(C(=O)N3CCO[C@@H](c4ccccc4)C3)CC2)cc1`, the inhibition under setting [1] was 8.68%. With `Cc1cc(CO)c2cccc(Cc3cccc(C(=O)NCCN4CCOCC4)c3)c2n1`, the inhibition by setting is: (Thailand/16681/1984, Concentration 49.95 uM, Number of replicates 2.0, Standard deviation 1.1800261159088588 %) -8.12%; (Thailand/16681/1984, Concentration 99.9 uM, Number of replicates 2.0, Standard deviation 0.7869239771342965 %) -3.46%.

On to `O=C(NCC1(c2ccncc2F)CCC1)[C@@]1(c2ccc(F)cc2)CCCNC1`, for which the inhibition is -2.89% (Thailand/16681/1984, Concentration 49.5 uM, Number of replicates 2.0, Standard deviation 0.9074685157350926 %); -1.32% (Thailand/16681/1984, Concentration 99.01 uM, Number of replicates 2.0, Standard deviation 1.7740222143666056 %); -0.296% (Thailand/16681/1984, Concentration 198.0 uM, Number of replicates 2.0, Standard deviation 1.670161679604597 %). Regarding `Cc1cc(CO)c2cccc(Cc3cccc(C(=O)N[C@@H](CCCN)C(=O)O)c3)c2n1`, the inhibition by setting is: (Thailand/16681/1984, Concentration 49.95 uM, Number of replicates 2.0, Standard deviation 0.7049975000059713 %) -1.78%; (Thailand/16681/1984, Concentration 99.9 uM, Number of replicates 2.0, Standard deviation 0.2824297407941699 %) 11.7%. Consider `Cc1cc(CO)c2cccc(CC(=O)N[C@@H](C)C(N)=O)c2n1`, for which the inhibition by setting is: (Thailand/16681/1984, Concentration 49.95 uM, Number of replicates 2.0, Standard deviation 0.6764350022386235 %) -6.74%; (Thailand/16681/1984, Concentration 99.9 uM, Number of replicates 2.0, Standard deviation 0.17585957987303982 %) -4.59%. With `Cc1cc(CO)c2cccc(Cc3cccc(C(=O)N[C@@H](CCC(N)=O)C(=O)O)c3)c2n1`, the inhibition reads like this: (Thailand/16681/1984, Concentration 49.95 uM, Number of replicates 2.0, Standard deviation 0.9076569964416333 %) 26.5%; (Thailand/16681/1984, Concentration 99.9 uM, Number of replicates 2.0, Standard deviation 0.5346782919570826 %) 79%. As to `Cc1cc(CO)c2cccc(Cc3cccc(C(=O)N[C@@H](CCN)C(=O)O)c3)c2n1`, the inhibition is -9.07% (Thailand/16681/1984, Concentration 49.95 uM, Number of replicates 2.0, Standard deviation 0.6194784255105775 %) and 0.432% (Thailand/16681/1984, Concentration 99.9 uM, Number of replicates 2.0, Standard deviation 14.524673907807347 %). `Cc1cc(CO)c2cccc(CC(=O)N[C@@H](CCC(N)=O)C(=O)O)c2n1`: the inhibition is, setting by setting: (Thailand/16681/1984, Concentration 49.95 uM, Number of replicates 2.0, Standard deviation 0.1031646955614498 %) 95.6%; (Thailand/16681/1984, Concentration 99.9 uM, Number of replicates 2.0, Standard deviation 0.012461980167701147 %) 98.7%. `Cc1cc(CO)c2cccc(Cc3ccccc3C(=O)N[C@@H](CCC(N)=O)C(=O)O)c2n1`: the inhibition reads like this: (Thailand/16681/1984, Concentration 49.95 uM, Number of replicates 2.0, Standard deviation 0.9816783263695582 %) 12.6%; (Thailand/16681/1984, Concentration 99.9 uM, Number of replicates 2.0, Standard deviation 0.9155644195718532 %) 39.4%. As for `OB1CCc2c(cccc2N2CC[C@@H](O)C2)O1`, the inhibition (Thailand/16681/1984, Concentration 49.5 uM, Number of replicates 2.0, Standard deviation 2.1653827241885084 %) was -1.07%; the inhibition (Thailand/16681/1984, Concentration 99.01 uM, Number of replicates 2.0, Standard deviation 1.9510885480745654 %) was -0.363%; the inhibition (Thailand/16681/1984, Concentration 198.0 uM, Number of replicates 2.0, Standard deviation 2.0113725552722737 %) came to 1.02%. Consider `Cc1nnccc1Cn1cc(C2CCNCC2)c(C)n1`, for which the inhibition runs as follows: (Thailand/16681/1984, Concentration 49.5 uM, Number of replicates 2.0, Standard deviation 1.059758229221688 %) -5.29%; (Thailand/16681/1984, Concentration 99.01 uM, Number of replicates 2.0, Standard deviation 7.779121042682183 %) 2.01%; (Thailand/16681/1984, Concentration 198.0 uM, Number of replicates 2.0, Standard deviation 1.1444678313445817 %) -3.21%.

Broadly, the inhibition is the relative decrease from the control value, in per cent.
